High-throughput results (PubChem)
RMI FANCM FP = RMI-FANCM interaction inhibition. Fluorescence polarization, RMI core complex with F-MM2 peptide; active compounds read low. FP signal (polarization) at 33 µM. 70,000 compounds, 0.58% hits; in the data active = FP signal below about 40
Hits are given with their value; ! = a repeat was not active. Only a selection was taken, and hits are over-represented in it overall.

`CC1CCc2oc3c(cc(NS(=O)(=O)c4cccs4)c4ccccc43)c2C1` (stereo not drawn) gave RMI FANCM FP inactive.
Screening N#Cc1cc2ccccc2oc1=O returned RMI FANCM FP inactive.
Screening CC(=O)C1=CN(c2ccccc2)C=C(C(C)=O)C1c1ccccc1 returned RMI FANCM FP 19.
`Cc1cc(=S)nc(-c2ccccn2)[nH]1` gave RMI FANCM FP inactive.
For COc1ccc(C(=O)Nc2nc3c(s2)CCCC3C(=O)NCc2ccccc2Cl)cc1 (stereo not drawn) the results were RMI FANCM FP inactive.
For Cc1cccc(NC(=O)C2CCN(c3ccc(-c4ccc(F)cc4)nn3)CC2)n1 the results were RMI FANCM FP inactive.
`O=[N+]([O-])c1cnc(Sc2ccc(C(F)(F)F)cn2)s1` gave RMI FANCM FP inactive.
For O=C(O)c1cccc(Nc2nc3ccccc3nc2NS(=O)(=O)c2ccc(F)cc2)c1 the results were RMI FANCM FP inactive.
Screening C/C(=N/NC(=O)c1cc(C)[nH]n1)c1ccc([N+](=O)[O-])cc1 returned RMI FANCM FP inactive.
Screening CCOC(=O)CN1C(c2ccccc2F)Nc2ccc(Br)cc2C1c1ccccc1 (stereo not drawn) returned RMI FANCM FP 27.
COc1ccccc1-c1cc(=O)c2cc(NC(=O)c3ccc(F)cc3)ccc2o1 was read as RMI FANCM FP inactive.
`CCCc1ccc(S(=O)(=O)Nc2ccc3c(c2)N(C(=O)C(C)(C)C)CC3)cc1` gave RMI FANCM FP inactive.
N#CC1(CCc2ccccc2Br)CCN(S(=O)(=O)c2ccccc2)CC1 was read as RMI FANCM FP inactive.
`CCCCC(=O)NC(NC(=O)CCCC)c1cccc(OC)c1` gave RMI FANCM FP inactive.
`O=C(CCOc1ccccc1)Nc1nc2ccc([N+](=O)[O-])cc2s1` gave RMI FANCM FP inactive.
Screening Fc1ccc(Nc2nc3ccccc3[nH]2)cc1 returned RMI FANCM FP inactive.
COc1cccc2c1C(=O)c1c(O)c3c(c(O)c1C2=O)C[C@@](O)(C(=O)CO)C[C@@H]3O[C@H]1C[C@H](N)[C@@H](O)[C@H](C)O1 was read as RMI FANCM FP -10.
`O=C(Cc1ccc(F)cc1)NCC(c1ccsc1)N1CCCC1` (stereo not drawn) gave RMI FANCM FP inactive.
COCc1cc(C)nc2oc(C(=O)c3ccccc3)c(N)c12 was read as RMI FANCM FP inactive.
`O=C(CN1CCN(Cc2nc3ccccc3[nH]2)CC1)N1CCCc2ccccc21` gave RMI FANCM FP inactive.
O=C1CC(c2ccccc2)CC(=O)N1c1ccccc1 was read as RMI FANCM FP inactive.
Screening CCc1cccc(C)c1NC(=O)CSc1nc2cc(-c3ccccc3)sc2c(=O)n1C returned RMI FANCM FP inactive.
For CCCCOc1ccc(C(=O)NCCc2ccc3c(c2)CCCN3C)cc1 the results were RMI FANCM FP inactive.
`COC(=O)c1ccccc1NS(=O)(=O)c1cccc2cccnc12` gave RMI FANCM FP inactive.
Screening CS/C(N=CN(C)C)=N\N=C(\C)c1ccc(F)cc1 returned RMI FANCM FP inactive.
NC(=O)/C=C/c1ccco1 was read as RMI FANCM FP inactive.
For CC(=O)c1sc(NC(=O)c2ccc3ncsc3c2)nc1-c1ccccc1 the results were RMI FANCM FP inactive.
For O=c1cc(CN2CCOCC2)c2cc3c(cc2o1)CCC3 the results were RMI FANCM FP inactive.
For COc1ccc(NC(=O)CSc2ccc(NC(=O)c3ccco3)nn2)c(OC)c1 the results were RMI FANCM FP inactive.
Screening Cc1nnsc1C(=O)Nc1ccccc1SCc1cccc(C(F)(F)F)c1 returned RMI FANCM FP inactive.
Screening CCOC(=O)c1c(N)sc2c1CN(C(C)=O)CC2 returned RMI FANCM FP inactive.
For CC1(C)COc2cc(NS(=O)(=O)Cc3cccc(Cl)c3)ccc2NC1=O the results were RMI FANCM FP inactive.
For Cc1c(O)ccc2c(CN3CCCCC3)cc(=O)oc12 the results were RMI FANCM FP 18.
`O=C(Nc1nc(-c2cc(Cl)sc2Cl)cs1)c1ccc([N+](=O)[O-])s1` gave RMI FANCM FP 28.
Cc1cc(NS(=O)(=O)c2ccc(NC(=O)CCN3C(=O)c4ccccc4C3=O)cc2)nc(C)n1 was read as RMI FANCM FP inactive.
`CCOC(=O)CCC(=O)NCc1ccc2[nH]c3c(c2c1)CCCC3` gave RMI FANCM FP inactive.
`CSc1nnc(Sc2ncc([N+](=O)[O-])s2)s1` gave RMI FANCM FP 2.
COc1ccc(/C=C2\SC(=S)NC2=O)cc1 was read as RMI FANCM FP inactive.
`COc1cccc2c1C(=O)c1c(O)c3c(c(O)c1C2=O)C[C@@](O)(C(C)=O)C[C@@H]3O[C@H]1C[C@H](N)[C@H](O)[C@H](C)O1` gave RMI FANCM FP inactive.
Screening O=C(CN1CCN(Cc2nc(-c3ccco3)cs2)CC1)N1CCOCC1 returned RMI FANCM FP inactive.
Screening COC(=O)N1CCc2c(sc(NC(=O)c3ccc4ncsc4c3)c2C(N)=O)C1 returned RMI FANCM FP inactive.
Screening COC(=O)c1ccccc1NC(=O)c1cccc(-n2cnnn2)c1 returned RMI FANCM FP inactive.
For C#CC1(OCC(O)CN2CCN(c3ccccc3)CC2)CCCCC1 (stereo not drawn) the results were RMI FANCM FP inactive.
For COc1ccc(-c2csc(Cc3nc(-c4ccc(Cl)cc4)cs3)n2)cc1 the results were RMI FANCM FP inactive.
`COc1ccc(CN2CCN(C(c3ccc(F)cc3)c3ccc(F)cc3)CC2)c(OC)c1OC` gave RMI FANCM FP inactive.
Cc1ccc2oc3nc(N)c(C#N)cc3c(=O)c2c1 was read as RMI FANCM FP 5.
COc1ccccc1N1CCN(CCNC(=O)c2ccc(C(F)(F)F)cc2)CC1 was read as RMI FANCM FP inactive.
For O=C1OC(=O)c2ccc(Br)c3cccc1c23 the results were RMI FANCM FP inactive.
CCOC(=O)c1oc2nc3c(c(-c4cccnc4)c2c1N)CCc1ccccc1-3 was read as RMI FANCM FP 37.
`CCOC(=O)/C=C/C(=O)Nc1sc(C)c(C)c1C(N)=O` gave RMI FANCM FP inactive.
`Cc1nc(-n2nc(-c3ccco3)cc2NC(=O)c2cc3ccccc3o2)[nH]c(=O)c1C` gave RMI FANCM FP 23.
`COc1ccc(S(=O)(=O)NCc2ccco2)cc1C(=O)O` gave RMI FANCM FP 1.
For CNC(=O)CCc1csc(NC(=O)Nc2cccc(Cl)c2)n1 the results were RMI FANCM FP inactive.
CCOC(=O)N1CCc2c(sc(NC(=O)c3cccc(C)c3)c2C(N)=O)C1 was read as RMI FANCM FP inactive.
Cc1ccccc1C(=O)NCCS(=O)(=O)N1CCN(c2ncccn2)CC1 was read as RMI FANCM FP inactive.
Cc1c(O)ccc2c(CN3CCC4(CC3)OCCO4)cc(=O)oc12 was read as RMI FANCM FP 25.
`COc1cc(OC)cc(-c2noc(Cn3cnc4c(nnn4Cc4cccc(C)c4)c3=O)n2)c1` gave RMI FANCM FP inactive.
`CCOC(=O)c1c(C)oc2c1c(C=NC(C)c1ccccc1)c(O)c1ccccc12` (stereo not drawn) gave RMI FANCM FP inactive.
